Experimental findings from PubChem BioAssay (NCATS) are described below.

A short description of assay [1]: Quantitative High-Throughput drug screen in 47 multiple myeloma cell lines against the NCATS MIPE library collection: KMS20_JCRB cell viability assay (AID 1918973). Also: nearly all actives have a fitted effect of over 45% in size. The procedure, abridged:
(§1)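 CellTiter-Glo luminescence (ATP) after 48 h compound exposure, 37C/5% CO2; 500 cells/well; MIPE 4.0 approved/investigational drugs pinned in; DMSO = 100%, media only = 0% viability.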

Assay [2] is described as follows: Quantitative High-Throughput drug screen in 47 multiple myeloma cell lines against the NCATS MIPE library collection: KMS26_JCRB cell viability assay (AID 1918975). Also: nearly all actives have a fitted effect of over 45% in size. The procedure, abridged: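 Luminescent ATP measurement with CellTiter-Glo gives viability, scaled between DMSO-only wells (100%) and media-only wells (0%). Cells, 500 per well, faced library compounds for 48 hours at 37C.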

The nature of assay [3]: Quantitative High-Throughput drug screen in 47 multiple myeloma cell lines against the NCATS MIPE library collection: MMM1_PLB cell viability assay (AID 1918976). Also: nearly all actives have a fitted effect of over 35% in size. The procedure, abridged:
(§2)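 Viability after 48 h drug exposure was measured as ATP-dependent luminescence. Cells, 500 per well, sat at 37 °C under 5% CO2; DMSO wells set 100%, media-only wells 0%.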

A short description of assay [4]: Quantitative High-Throughput drug screen in 47 multiple myeloma cell lines against the NCATS MIPE library collection: OCIMY1_PLB cell viability assay (AID 1918979). Also: nearly all actives have a fitted effect of over 35% in size. The procedure, abridged: as §2
Assay [5] can be described thus: Quantitative High-Throughput drug screen in 47 multiple myeloma cell lines against the NCATS MIPE library collection: MM1S_ATCC cell viability assay (AID 1918980). Also: nearly all actives have a fitted effect of over 45% in size. The procedure, abridged: as §2
A short description of assay [6]: Quantitative High-Throughput drug screen in 47 multiple myeloma cell lines against the NCATS MIPE library collection: MM1R_ATCC cell viability assay (AID 1918981). Also: nearly all actives have a fitted effect of over 35% in size. The procedure, abridged:
as §2

Assay [7] can be described thus: Quantitative High-Throughput drug screen in 47 multiple myeloma cell lines against the NCATS MIPE library collection: NCIH929_DSMZ cell viability assay (AID 1918978). Also: nearly all actives have a fitted effect of over 35% in size. The procedure, abridged:
as §2

The nature of assay [8]: Quantitative High-Throughput drug screen in 47 multiple myeloma cell lines against the NCATS MIPE library collection: KMS12PE_JCRB cell viability assay (AID 1918972). Also: nearly all actives have a fitted effect of over 30% in size. The procedure, abridged:
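qHTS of the MIPE 4.0 collection: 500 myeloma cells/well, 48 h drug exposure at 37C in 5% CO2, then CellTiter-Glo for 5 min at room temperature before luminescence reading.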

Assay [9] in a line: Quantitative High-Throughput drug screen in 47 multiple myeloma cell lines against the NCATS MIPE library collection: KMS21BM_JCRB cell viability assay (AID 1918974). The settings on record: ATP luminescence, 48 h; viability: at 45.8 µM (top of the series). The procedure, abridged:
as §1

Assay [10] is described as follows: Quantitative High-Throughput drug screen in 47 multiple myeloma cell lines against the NCATS MIPE library collection: MOLP8_DSMZ cell viability assay (AID 1918977). Also: nearly all actives have a fitted effect of over 45% in size. The procedure, abridged: as §2

Records with an inconclusive call do not appear. Calls of active or inactive are those of the source. Calls follow the shape of the dose curve; as a rule, active = well fitted curve in the direction sought with a large enough effect; inconclusive = small, poorly fitted or top-dose-only effect, or another doubt; inactive = no such curve, though single readings can be large; an effect the other way counts as inactive or inconclusive.
Potency is read from the fitted curve at half-maximal effect.

As for `CN1CCC(COc2cnc(-c3cccc(Cn4nc(-c5cccc(C#N)c5)ccc4=O)c3)nc2)CC1`, the Potency is 0.526 µM (active) in assay [1]; 0.235 µM (active) in assay [2]; 0.059 µM (active) in assay [3]; 0.0743 µM (active) in assay [5]; 18.7 µM (active) in assay [6]. The Potency result in assay [4] was “inactive”.

Take `CS(=O)(=O)c1ccc(C2=C(c3ccccc3)C(=O)OC2)cc1`: the Potency result in assay [1], in [2], in assay [7], in assay [4] and in assay [6] was “inactive” throughout.

Take `NC(N)=Nc1nc(CSCCC(N)=NS(N)(=O)=O)cs1`: the Potency entry in [8] is “inactive”. Besides, the Potency in assay [5] is 9.35 µM (active); in assay [6], 23.5 µM (active).

For the molecule `Cc1cnc(Nc2cccc(CN3CCOCC3)c2)nc1Nc1cccc(S(=O)(=O)NC(C)(C)C)c1`, the Potency is 2.96 µM (active) in assay [1]; 0.833 µM (active) in [9]; 18.7 µM (active) in assay [3]; 2.96 µM (active) in [10]; 1.87 µM (active) in assay [7]; 10.5 µM (active) in assay [6].

Take `COc1cc(C=CC(=O)O)ccc1O`: the Potency result in assay [8], in assay [7] and in assay [6] was “inactive” throughout.

`COc1cc(Nc2nc3ccccc3nc2NS(=O)(=O)c2ccc(NC(=O)c3ccc(C)c(OC)c3)cc2)cc(OC)c1`: the Potency in assay [1] was 23.5 µM (active); in [2], 11.8 µM (active); in assay [5] it was 20.9 µM (active).

Take `C[C@@H]1CCO[C@H]2Cn3cc(C(=O)NCc4ccc(F)cc4F)c(=O)c(O)c3C(=O)N12`: the Potency entry in [8] and in [4] was “inactive” throughout. Also, the Potency is 20.9 µM (active) in [5] and 23.5 µM (active) in [6].

With `CN1c2ccccc2C(=O)N2CCc3c([nH]c4ccccc34)C21` (configuration not stated), the Potency entry in assay [8], in [4] and in assay [6] was “inactive” each time. For the same molecule, the Potency in assay [5] is 10.5 µM (active).

As for `COc1ccc(-c2cc3nccn3c(Nc3ncccc3C(N)=O)n2)cc1OC`, the Potency in assay [1] is 0.418 µM (active); in assay [2], 10.5 µM (active); in assay [3], 10.5 µM (active); in assay [10], 3.72 µM (active); in assay [7], 0.935 µM (active); in assay [5], 14.8 µM (active). In assay [4], the Potency entry was “inactive”.

For the molecule `CC1=C(CC(=O)O)c2cc(F)ccc2C1=Cc1ccc(S(C)=O)cc1` (configuration not stated), the Potency was 9.35 µM (active) in [1]; 20.9 µM (active) in [9]; 2.09 µM (active) in assay [2]; 1.05 µM (active) in [7]; 1.32 µM (active) in [5]; 3.32 µM (active) in assay [6].

On to `C[C@@]1(c2cc(-c3cncnc3)c(F)cc2F)CCSC(N)=N1`, for which the figures for the Potency in [1] and in assay [7] were 9.35 µM (active) and 2.96 µM (active), respectively. Moreover, the Potency entry in assay [2], in [4] and in assay [6] was “inactive” throughout.

For `NC[C@H]1O[C@H](O[C@@H]2[C@@H](O)[C@@H](O[C@H]3O[C@H](CO)[C@@H](O)[C@H](N)[C@@H]3O)[C@H](N)C[C@@H]2N)[C@H](O)[C@@H](O)[C@H]1O`, the Potency entry in [8], in [4] and in [6] was “inactive” each time.

`CC1(C)OC2CC3C4CC(F)C5=CC(=O)C=CC5(C)C4C(O)CC3(C)[C@]2(C(=O)CO)O1` (some centres not stated): the Potency entry in assay [1], in [2], in assay [3], in [7], in [4] and in [6] was “inactive” each time. The values for the Potency in assay [9] and in assay [5] were 0.0083 µM (active) and 0.0166 µM (active), respectively.

As for `COc1c(C)cnc(Cn2cnc3c(Cl)nc(N)nc32)c1C`, the Potency is 0.209 µM (active) in assay [1]; 0.209 µM (active) in assay [2]; 0.935 µM (active) in assay [3]; 0.0935 µM (active) in [10]; 0.332 µM (active) in assay [5]; 0.235 µM (active) in [6].

As for `O=C(O)c1nc(=O)[nH]c(=O)[nH]1`, the Potency entry in [8], in assay [5] and in assay [6] was “inactive” in each case.

`CCNC(=O)CCCC=CC[C@@H]1[C@H](C=CC(O)CCc2ccccc2)[C@@H](O)C[C@@H]1O` (some centres not stated): the Potency entry in assay [8], in [7] and in [4] was “inactive” each time. Besides, the figures for the Potency in assay [5] and in [6] were 5.9 µM (active) and 26.4 µM (active), respectively.

In the case of `Cc1cccc2c1CC[C@H](CN1CCC(c3c(Cl)cccc3Cl)CC1)C[C@@H]2O`, the values for the Potency in [1] and in [3] were 20.9 µM (active) and 18.7 µM (active), respectively.

`C[C@H](CCC(=O)O)[C@H]1CC[C@H]2[C@H]3[C@@H](CC[C@]12C)[C@@]1(C)CC[C@@H](O)C[C@H]1C[C@@H]3O`: the Potency result in [1], in [2], in assay [7], in assay [4], in assay [5] and in [6] was “inactive” each time. In assay [3], the Potency is 1.66 µM (active).

Consider `C[C@H]1COC2=C1C(=O)C(=O)c1c2ccc2c1CCCC2(C)C`, for which the Potency in assay [1] was 10.5 µM (active); in assay [2], 29.6 µM (active); in assay [3] it was 13.2 µM (active); in assay [5], 26.4 µM (active); in assay [6], 20.9 µM (active). Further, in [4], the Potency result is “inactive”.

Consider `O=C(O)C1=CC(O)C(O)[C@H](O)C1` (some centres not stated), for which the Potency result in [8], in assay [4], in assay [5] and in [6] was “inactive” throughout.

For the molecule `CN(C)CCN(Cc1ccc(Cl)cc1)c1ccccn1`, the Potency result in assay [8], in [4] and in [6] was “inactive” throughout. Moreover, the results for the Potency in [7] and in assay [5] were 10.5 µM (active) and 16.6 µM (active), respectively.

In the case of `CN1C(=O)C(Cc2c[nH]c3ccccc23)NC1=S` (configuration not stated), the Potency result in [1], in [2], in assay [10], in assay [7], in [4] and in assay [5] was “inactive” in each case. Further, the Potency result in [6] was “inactive”. In assay [3], the Potency is 11.8 µM (active).

With `CCC[C@@H](NC(=O)[C@@H]1[C@H]2CCC[C@@H]2CN1C(=O)[C@@H](NC(=O)[C@@H](NC(=O)c1cnccn1)C1CCCCC1)C(C)(C)C)C(=O)C(=O)NC1CC1`, the Potency in [8] was 14.8 µM (active); in [6], 18.7 µM (active). Moreover, the Potency result in assay [7] is “inactive”.

With `CC(=O)Nc1cccc(-n2c(=O)n(C3CC3)c(=O)c3c(Nc4ccc(I)cc4F)n(C)c(=O)c(C)c32)c1`, the Potency in assay [1] is 0.0118 µM (active); in assay [9], 0.0332 µM (active); in assay [3], 7.43 µM (active); in [4], 0.0033 µM (active). The Potency entry in assay [2] was “inactive”.
